PubChem BioAssay (NCATS)
Results filed as inconclusive are left out. Activity calls are given as the source filed them. Calls follow the shape of the dose curve; as a rule, active = well fitted curve in the direction sought with a large enough effect; inconclusive = small, poorly fitted or top-dose-only effect, or another doubt; inactive = no such curve, though single readings can be large; an effect the other way counts as inactive or inconclusive.

Tests used:
[1] = biological target: Tyrosine-protein phosphatase non-receptor type substrate 1 (Homo sapiens) + Leukocyte surface antigen CD47 (Homo sapiens) (UniProt P78324+Q08722); assay: CD47-SIRPalpha protein protein interaction - Alpha assay qHTS validation (AID 1347059);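 also: bead proximity luminescence from CD47 binding SIRPalpha after compound preincubation with SIRPalpha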
Method in brief: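 In PBS (pH 7.4) with 0.05% IGEPAL CA-630, compound is preincubated with biotin-Avi-SIRPalpha ectodomain before His-CD47 ectodomain and affinity beads are added. Light-protected room-temperature incubations; AlphaScreen readout.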

[2] = biological target: Parathyroid hormone/parathyroid hormone-related peptide receptor (Homo sapiens) (UniProt Q03431); assay: qHTS for PTHR1 Agonists: Optimization Screen against the NCGC LOPAC library (AID 1347079);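 also: GloSensor cAMP luminescence in HEK-293 GP2 cells expressing human PTHR1 with IBMX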
Method in brief: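 HEK-293 GP2 cells, PTHR1 + GloSensor cAMP; 3000 cells/well, o/n. Luciferin + IBMX 0.5mM each (stock), 1 hr 37C. Cpd titration, 1 hr 37C. Lum after 15 min RT. Ctrl M-PTH(1-15) top 10uM.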

[3] = qHTS of pediatric cancer cell lines to identify multiple opportunities for drug repurposing: Primary screen for TC32 cells (AID 1347089); also: nearly all actives have a fitted effect of over 60% in size
Method in brief: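 Measured quantity: luminescence from CellTiter-Glo, reflecting metabolically active TC32 cells following 48 h of compound. Curves came straight from multi-point titrations, with 8 or 11 points in primary and 11 in confirmatory screening.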

[4] = qHTS of pediatric cancer cell lines to identify multiple opportunities for drug repurposing: Primary screen for DAOY cells (AID 1347090); also: series mostly up to about 46 µM; nearly all actives have a fitted effect of over 55% in size
Method in brief: (§1)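 Eight- or eleven-point concentration series, 48 h treatment at 37 degrees C in growth media; readout CellTiter-Glo luminescence. Potency and efficacy were taken from the concentration-response curves.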

[5] = qHTS of pediatric cancer cell lines to identify multiple opportunities for drug repurposing: Primary screen for SJ-GBM2 cells (AID 1347091)
Method in brief: as §1

[6] = qHTS of pediatric cancer cell lines to identify multiple opportunities for drug repurposing: Primary screen for A673 cells (AID 1347092); also: nearly all actives have a fitted effect of over 45% in size
Method in brief: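 Cells are plated, rested 5 h, dosed by pintool, incubated 48 h, then lysed with CellTiter-Glo and read by luminescence. DMSO is the neutral control; bortezomib at 2.3 uM final is the positive control.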

[7] = qHTS of pediatric cancer cell lines to identify multiple opportunities for drug repurposing: Primary screen for SK-N-MC cells (AID 1347093); also: series mostly up to about 46 µM
Method in brief: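 Metabolically active cells were quantified by ATP-dependent luminescence (CellTiter-Glo, 15 min at room temperature) following 48 h treatment. Cells had been plated at 500-1,000 per well and settled for 5 h beforehand.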

[8] = qHTS of pediatric cancer cell lines to identify multiple opportunities for drug repurposing: Primary screen for BT-37 cells (AID 1347094); also: series mostly up to about 57 µM
Method in brief: (§2)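 ATP-based luminescence (CellTiter-Glo) quantifies viability after a 48-hour exposure. Compounds are dosed across 8 or 11 final concentrations; DMSO and 2.3 µM bortezomib serve as controls.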

[9] = qHTS of pediatric cancer cell lines to identify multiple opportunities for drug repurposing: Primary screen for NB-EBc1 cells (AID 1347095)
Method in brief: as §2

[10] = qHTS of pediatric cancer cell lines to identify multiple opportunities for drug repurposing: Primary screen for U-2 OS cells (AID 1347096); also: nearly all actives have a fitted effect of over 50% in size
Method in brief: (§3)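 Cells (500-1,000/well) in growth media were settled 5 h at 37 degrees C, then given compounds for 48 h. Viability was read as CellTiter-Glo luminescence. Primary runs used MIPE at 11 points (0.78 nM-46 µM) and NPC at 8 points (0.59 nM-46 µM); follow-ups used 11 points.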

[11] = qHTS of pediatric cancer cell lines to identify multiple opportunities for drug repurposing: Primary screen for Saos-2 cells (AID 1347097); also: nearly all actives have a fitted effect of over 40% in size
Method in brief: as §2

[12] = qHTS of pediatric cancer cell lines to identify multiple opportunities for drug repurposing: Primary screen for SK-N-SH cells (AID 1347098);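 also: DMSO served as neutral control and bortezomib at 2.3 µM as positive control; nearly all actives have a fitted effect of over 65% in size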
Method in brief: (§4)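 Cells (500-1,000/well) rested 5 h, then received compounds for 48 h; metabolically active cells were measured by CellTiter-Glo luminescence. Final concentrations spanned up to 46 µM (MIPE, 11-point) or 0.59 nM-46 µM (NPC, 8-point) in primary screens, 11-point in follow-ups.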

[13] = qHTS of pediatric cancer cell lines to identify multiple opportunities for drug repurposing: Primary screen for NB1643 cells (AID 1347099); also: nearly all actives have a fitted effect of over 50% in size
Method in brief: as §2

[14] = qHTS of pediatric cancer cell lines to identify multiple opportunities for drug repurposing: Primary screen for LAN-5 cells (AID 1347100)
Method in brief: as §3

[15] = qHTS of pediatric cancer cell lines to identify multiple opportunities for drug repurposing: Primary screen for BT-12 cells (AID 1347101); also: nearly all actives have a fitted effect of over 25% in size
Method in brief: as §4

[16] = qHTS of pediatric cancer cell lines to identify multiple opportunities for drug repurposing: Primary screen for Rh18 cells (AID 1347102); also: nearly all actives have a fitted effect of over 65% in size
Method in brief: as §3

[17] = qHTS of pediatric cancer cell lines to identify multiple opportunities for drug repurposing: Primary screen for OHS-50 cells (AID 1347103); also: nearly all actives have a fitted effect of over 40% in size
Method in brief: as §4

[18] = qHTS of pediatric cancer cell lines to identify multiple opportunities for drug repurposing: Primary screen for RD cells (AID 1347104); also: nearly all actives have a fitted effect of over 55% in size
Method in brief: as §2

[19] = qHTS of pediatric cancer cell lines to identify multiple opportunities for drug repurposing: Primary screen for MG 63 (6-TG R) cells (AID 1347105); also: nearly all actives have a fitted effect of over 50% in size
Method in brief: as §2

[20] = qHTS of pediatric cancer cell lines to identify multiple opportunities for drug repurposing: Primary screen for control Hh wild type fibroblast cells (AID 1347106);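 also: series mostly up to about 46 µM; a drop in luminescence marks cytotoxicity and a rise apparent proliferation; nearly all actives have a fitted effect of over 55% in size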
Method in brief: as §3

Measured: Potency

Chain of Tyrosine-protein phosphatase non-receptor type substrate 1 (Homo sapiens) + Leukocyte surface antigen CD47 (Homo sapiens) (P78324 whole entry, looked up, the tested form may be a part): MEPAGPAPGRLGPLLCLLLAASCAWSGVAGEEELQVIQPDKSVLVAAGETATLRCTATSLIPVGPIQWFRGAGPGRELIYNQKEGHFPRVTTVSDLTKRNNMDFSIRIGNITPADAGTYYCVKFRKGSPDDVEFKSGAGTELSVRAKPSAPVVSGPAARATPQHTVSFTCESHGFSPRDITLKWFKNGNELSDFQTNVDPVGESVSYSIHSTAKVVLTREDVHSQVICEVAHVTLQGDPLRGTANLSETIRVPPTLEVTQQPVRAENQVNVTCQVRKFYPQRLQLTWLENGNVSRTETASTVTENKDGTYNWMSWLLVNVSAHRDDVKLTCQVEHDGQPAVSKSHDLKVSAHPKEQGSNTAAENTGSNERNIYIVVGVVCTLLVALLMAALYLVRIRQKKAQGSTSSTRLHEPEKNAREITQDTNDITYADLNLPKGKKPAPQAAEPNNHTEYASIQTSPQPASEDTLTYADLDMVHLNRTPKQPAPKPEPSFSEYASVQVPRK
Chain of Tyrosine-protein phosphatase non-receptor type substrate 1 (Homo sapiens) + Leukocyte surface antigen CD47 (Homo sapiens) (Q08722 whole entry, looked up, the tested form may be a part): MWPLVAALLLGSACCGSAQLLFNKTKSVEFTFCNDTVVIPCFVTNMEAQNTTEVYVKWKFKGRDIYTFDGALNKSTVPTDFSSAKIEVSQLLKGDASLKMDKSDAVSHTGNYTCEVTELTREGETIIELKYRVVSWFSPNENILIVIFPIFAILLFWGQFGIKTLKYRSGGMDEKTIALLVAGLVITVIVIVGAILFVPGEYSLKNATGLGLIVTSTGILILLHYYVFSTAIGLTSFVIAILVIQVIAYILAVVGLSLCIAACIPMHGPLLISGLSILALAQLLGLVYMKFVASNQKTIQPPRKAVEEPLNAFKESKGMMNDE
Chain of Parathyroid hormone/parathyroid hormone-related peptide receptor (Homo sapiens) (Q03431 whole entry, looked up): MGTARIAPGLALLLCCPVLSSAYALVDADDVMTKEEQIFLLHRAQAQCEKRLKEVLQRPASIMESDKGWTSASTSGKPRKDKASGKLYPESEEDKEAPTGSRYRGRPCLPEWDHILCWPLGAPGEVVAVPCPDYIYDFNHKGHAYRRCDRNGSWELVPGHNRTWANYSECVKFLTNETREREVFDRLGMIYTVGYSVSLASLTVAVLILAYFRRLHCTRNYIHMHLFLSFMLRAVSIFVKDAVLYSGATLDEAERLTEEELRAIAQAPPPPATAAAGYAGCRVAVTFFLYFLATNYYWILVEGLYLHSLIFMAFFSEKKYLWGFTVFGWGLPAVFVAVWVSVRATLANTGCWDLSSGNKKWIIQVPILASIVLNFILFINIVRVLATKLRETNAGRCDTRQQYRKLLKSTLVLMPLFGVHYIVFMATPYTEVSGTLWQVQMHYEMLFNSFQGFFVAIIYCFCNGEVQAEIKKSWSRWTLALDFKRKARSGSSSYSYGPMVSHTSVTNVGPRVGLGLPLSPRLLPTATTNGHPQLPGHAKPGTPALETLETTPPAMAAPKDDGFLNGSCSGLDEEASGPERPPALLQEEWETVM

CCCC1O[C@@H]2C[C@H]3[C@@H]4CCC5=CC(=O)C=C[C@]5(C)[C@H]4[C@@H](O)C[C@]3(C)[C@]2(C(=O)CO)O1 (some centres not stated)
inactive: [1] | [2]

COc1cc(NS(C)(=O)=O)ccc1Nc1c2ccccc2nc2ccccc12
inactive: [2]

CNC(=O)CN(CCN(CCN(CC(=O)[O-])CC(=O)NC)CC(=O)[O-])CC(=O)[O-].O.[Gd+3]
not listed: [1] | [2]
inactive: all other assays above

O=C1CCC(c2ccc(-n3ccnc3)cc2)=NN1
inactive: [1] | [2]

CCN1CCC[C@H]1CNC(=O)c1c(OC)ccc(Br)c1OC
not listed: [1] | [2]
inactive: all other assays above

CC1(C)CCC(NC(=O)[C@@H](N)CCC(=O)O)CC1
inactive: [1] | [2]

COC(=O)[C@H]1[C@H]2C[C@H]3c4[nH]c5ccccc5c4CCN3C[C@H]2CC[C@@H]1O
inactive: [2]

N[C@H](CO)C(=O)O
inactive: [1] | [2]

CN1C2CCC1CC(OC(=O)c1c[nH]c3ccccc13)C2 (configuration not stated)
inactive: [1] | [2]

CCN(CC)CCNC(=O)COc1ccc(Cl)cc1
not listed: [1] | [2]
inactive: all other assays above

CCCCC1=NC2(CCCC2)C(=O)N1Cc1ccc(-c2ccccc2-c2nn[nH]n2)cc1
not listed: [1] | [2]
inactive: all other assays above

C/C=C/c1ccc(OC)cc1
not listed: [1] | [2]
inactive: all other assays above
